A selection: hits, their analogues and other compounds. The true share with any hit is near 4.1%.
DAX1 inh-1 – DAX1 (NR0B1) inhibitors on StAR promoter, primary screen, cell-based, luminescence, SF-1 (NR5A1), full-length DAX-1; HEK293T StAR-luciferase reporter, SF-1/DAX-1 repression relief; AID 652010, 2013; actives 1.1% (n = 370,000); inhibition, % at 6.8 µM;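 active = inhibition above the mean over all tested compounds plus 3 SD, cut at about 3.6% in these data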;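 also: 0% = DAX-1 cells with DMSO and 100% = cells lacking DAX-1 with DMSO; higher inhibition means more luminescence from relief of DAX-1 repression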
hcDAF-12 act – H. contortus DAF-12 nuclear receptor activators, primary screen, cell-based, luminescence, HEK293, lit1-tk-luc reporter; HEK293 hcDAF-12 lit1-tk-luc reporter; 0% DMSO, 100% Δ7-dafachronic acid; activation, % at 6.8 µM; actives 1.4% (n = 370,000); AID 652067, 2013;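 active = activation above the mean of all tested compounds plus 3 SD, cut at about 5.5% in these data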;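 also: 100% = response to 3 µM Δ7-dafachronic acid high control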
hgDAF-12 ag – H. glycines DAF-12 receptor agonists, primary screen, cell-based, luminescence, HEK293, GAL4 fusion, UAS-luciferase; Nuclear hormone receptor DAF-12 (Heterodera glycines), GAL4 fusion; HEK293 GAL4-hgDAF12 UAS-luciferase reporter, agonist luminescence; normalized to butyrate control; activation, % at 6.8 µM; actives 1.8% (n = 370,000);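 active = activation above a cutoff set at the mean of all screened compounds plus 3 SD, cut at about 10% in these data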;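 also: 0% = DMSO wells and 100% = sodium butyrate wells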
DAX1 inh-2 – DAX1 (NR0B1) inhibitors, primary screen, cell-based, HEK293, Gal4-DAX1, luciferase luminescence | Nuclear receptor subfamily 0 group B member 1 (Homo sapiens), P51843 | actives 0.99% (n = 340,000) | AID 504766, 2011 | inhibition, % at 6.75 µM | HEK293 Gal4-DAX1 luciferase reporter;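 active = inhibition above the mean over all tested compounds plus 3 SD, cut at about 4.2% in these data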;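 also: 0% = DAX1-transfected cells with DMSO and 100% = empty-vector control cells with DMSO; inhibition shows as a rise in luminescence from relieved DAX1 repression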
Target sequence (P51843 207-470 limits assumed): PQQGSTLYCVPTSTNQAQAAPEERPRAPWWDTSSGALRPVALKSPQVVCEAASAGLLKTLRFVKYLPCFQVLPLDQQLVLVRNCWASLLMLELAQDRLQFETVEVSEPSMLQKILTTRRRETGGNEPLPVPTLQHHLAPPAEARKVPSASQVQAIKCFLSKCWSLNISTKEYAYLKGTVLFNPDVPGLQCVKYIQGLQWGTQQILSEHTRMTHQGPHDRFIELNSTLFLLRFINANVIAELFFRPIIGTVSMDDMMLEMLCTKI
ssDAF-12 act – S. stercoralis DAF-12 nuclear receptor activators, primary screen, cell-based, luminescence, HEK293, GRIP1 co-expression, lit1-tk-luc; Nuclear hormone receptor DAF-12 (Strongyloides stercoralis); HEK293 ssDAF-12/GRIP1 lit1-tk-luc reporter; % of 3 µM dafachronic acid response; activation, % at 6.8 µM; actives 1% (n = 370,000);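 active = activation above the mean over all tested compounds plus 3 SD, cut at about 0.9% in these data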;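 also: 0% = DMSO-only wells and 100% = 3 µM delta7-dafachronic acid wells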
* = called active by the depositor; . = no result shown.

SMILES	DAX1 inh-1	hcDAF-12 act	hgDAF-12 ag	DAX1 inh-2	ssDAF-12 act
COC(=O)c1cnn(-c2nc3c(C)cccc3s2)c1C	-0.3	5.9*	2.3	0.6	0.4
CCCCN1C(=O)C(=O)N(CC(=O)N2CCN(c3ccccc3)CC2)C1=O	2.4	-0.6	4.3	-0.2	-0.1
COc1ccc(C(=O)NC(=S)N2CCCc3ccccc32)cc1OC	0.3	-0.1	-3.6	-0.5	-1.0
O=C(/C=C/c1ccco1)Nc1cccnc1	0.6	0.2	5.2	2.0	0.4
Cc1ccc(O)c(C(=O)CC(=O)c2cccc(F)c2)c1	2.1	2.0	7.8	1.0	0.2
Cc1ccc(-n2c(SCC(=O)N/N=C/C=C\c3ccccc3[N+](=O)[O-])nnc2-c2ccccc2)cc1	0.9	1.7	-3.9	.	-0.9
O=C(O)c1ccc(-c2noc(-c3ccc(F)cc3)n2)cc1	2.3	5.7*	12.8*	0.3	0.5
CSCCC(NC(N)=O)C(=O)Nc1ccc2ccccc2c1 (centres undefined)	0.1	-1.0	0.0	1.1	-1.7
COc1ccc2c3n([n+]([O-])c2c1)CCN=C3c1ccc(C)cc1	-0.1	5.6*	3.0	1.1	1.1*
O=C(c1cccs1)N(CCN1CCCCC1)CC1CCCN(C2CCCC2)C1 (centres undefined)	0.2	2.5	7.8	0.5	0.9*
O=C(O)c1ccc(-c2nnc(-c3ccc([N+](=O)[O-])cc3)o2)cc1	-0.4	-0.5	1.2	-0.4	-1.1
Fc1ccccc1Nc1nc2ccccc2n2nnnc12	0.3	1.1	5.3	0.7	1.1*
CSCC[C@H](NC(=O)OC(C)(C)C)C(=O)N1CCC(C(=O)N[C@@H](C)C(=O)NC(C)c2ccccc2)CC1 (some centres undefined)	-0.4	-1.8	2.4	8.3*	-1.6
O=C(N/N=C/c1ccc2ncccc2c1)c1ccco1	4.2*	4.6	8.0	-1.9	0.9
Cc1cc(C(=O)NNc2ccc(F)cc2F)no1	0.2	-1.6	-2.3	7.6*	-0.8
C=CCOc1ccc2c3c(c(=O)oc2c1)CCCC3	-0.8	-1.3	1.1	4.3*	-0.5
N/C(=N\OC(=O)Cc1cccs1)c1ccc([N+](=O)[O-])cc1	-0.5	-0.8	11.2*	-1.0	-0.8
CC(C)OC(=O)c1ccc(NC(=O)c2ccccc2)cc1	1.8	-0.8	5.1	0.0	-0.7
CCCCn1c(N)c(N(CC(C)C)C(=O)c2cccc(S(=O)(=O)N(C)c3ccccc3)c2)c(=O)[nH]c1=O	1.0	0.0	-3.5	0.5	-0.9
Cc1cccc(NC(=O)Nc2ccc(F)cc2)n1	1.5	1.4	6.6	-1.1	-0.9
COc1ccc(/C=C/C(=O)c2ccc(Cl)cc2)c(OC)c1	1.8	0.9	15.6*	0.6	-1.4
CCOC(=O)c1ccc(NC(=S)Nc2ccccc2)cc1	-0.2	0.1	1.7	0.1	1.2*
c1ccc(COc2ccc3nocc3c2)cc1	0.7	4.1	10.7*	3.6	-0.7
Cc1cc(O)cc(=O)n1-c1cccc(C(F)(F)F)c1	-0.7	-0.8	-0.5	.	-1.4
O=C(N[C@H](Cc1ccccc1)C(=O)N1CCN(c2ccc(Cl)cn2)CC1)[C@H]1O[C@@H](n2ccc(=O)[nH]c2=O)[C@H](O)[C@@H]1O	0.3	0.4	0.9	.	-0.8
SMILES	DAX1 inh-1	hcDAF-12 act	hgDAF-12 ag	DAX1 inh-2	ssDAF-12 act
Cc1c(C(=O)N2CCc3ccccc3C2)sc2nc(-c3ccccc3)cn12	0.2	-1.3	1.0	-0.9	-0.8
C#CCNC(=O)C[C@H]1C[C@@]2(C(=O)OC)C(=C[C@H](COCc3ccccc3)O[C@@H]2C)N(CCCCCCCC)C1=O	0.1	-2.9	-0.7	.	-1.6
O=C(NCCc1ccccc1)OCc1cn(Cc2ccc(Cl)cc2)nn1	0.8	-1.5	1.9	.	-0.7
Cc1ccc(NC(=O)c2ccc3nc[nH]c3c2)c(O)c1	2.9	6.2*	11.2*	1.6	0.5
CSc1cccc(NC(=O)CSc2ncccc2C(=O)Oc2cccc([N+](=O)[O-])c2)c1	-0.5	1.6	2.8	-0.5	1.4*
CC(=O)Nc1ccc(S(=O)(=O)Nc2nc3ccc(C)cc3s2)cc1	-0.4	0.3	3.8	-0.5	-0.5
COc1ccc(/C=C2\SC(=S)N(CCC(=O)Nc3cccc(O)c3)C2=O)cc1	0.9	0.4	2.1	4.8*	-0.8
COc1cccc(NC(=S)N(CCC(C)C)C(C)c2ccncc2)c1 (centres undefined)	0.1	1.8	0.9	-0.5	-0.9
CCC(C#Cc1ccccc1)N(C)C(N)=NC(=O)/C=C/c1ccccc1 (centres undefined)	.	-0.8	-0.1	.	-1.6
O=C1Nc2ccccc2N(O)N1c1ccc(S(=O)(=O)Nc2ccccn2)cc1	0.7	3.3	3.1	1.0	0.9*
CN(CC(=O)Nc1cccc(F)c1)C(=O)c1cn2ccccc2n1	0.1	-1.5	-0.5	0.8	-0.4
CC(C)(C)c1ccc(C(=O)Nn2cnnc2)cc1	0.1	3.6	4.9	2.9	1.0*
CCCCNC(=O)C[C@H]1C[C@@]2(C(=O)OC)C(=C[C@H](C(C)C)O[C@@H]2C2CC2)N(Cc2ccccc2)C1=O	0.6	-0.8	0.1	.	-1.0
C/C(Cc1ccccc1)=N\NC(=O)c1cccnc1	0.1	-2.8	-1.3	-0.4	-0.3
C=C(C)c1nc(Oc2ccccc2)nc(Oc2ccccc2)n1	-0.8	-0.1	-2.9	6.0*	-1.1
OCCCNc1nc(-c2ccc(Cl)cc2)nc2ccccc12	0.1	-0.5	0.8	-1.0	-1.0
Cc1ccc2sc(-c3ccc(NC(=O)c4cc(-n5cnnc5)ccc4Cl)cc3)nc2c1	2.0	0.7	11.3*	0.9	-1.2
O=C(C=Cc1cccc(O)c1)c1ccccc1O	-0.2	3.2	12.4*	-0.2	-0.6
COc1ccc(C(=O)N[C@H](C(=O)Nc2nc3c(s2)CCCC3)C(C)C)cc1	0.5	1.2	4.8	-0.1	-0.9
Cc1cccc(NC(=S)N(C)Cc2cn(C)c3ccccc23)c1	-1.1	0.9	-1.0	-1.2	-0.8
C=CCN1C(=O)[C@@H](CC(=O)NCC23CC4CC(CC(C4)C2)C3)[C@]2(C(=O)OCC)CCCCC/C=C/12	-0.7	1.5	2.2	.	-0.8
O=C(NC(=S)NCc1ccccc1)c1cccnc1	0.1	3.7	1.6	-0.5	1.0*
OCCCn1c(C2CCCN2c2nc(-c3ccc(Cl)cc3)cs2)nc2cc(Cl)c(N3CCCCC3)cc21 (centres undefined)	-0.1	-1.4	2.6	5.3*	-1.4
O=C(Cc1ccccc1[N+](=O)[O-])NCCc1ccc(F)cc1	-0.3	0.9	-0.4	0.8	5.1*

Screening data (PubChem)
